Compounds with a hit are over-represented: about 3.1% of the library has one in this group of screens.
KAT2A inh = inhibitors of human GCN5L2 histone acetyltransferase; Q92830; GCN5L2 HAT assay, ThioGlo1 CoA-SH fluorescence; Potency, µM (highest dose often 58.9 µM), most hits filed as inhibitors; hit rate 0.21% among 390,000; AID 504327
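GCN5L2 (20nM final) in 50mM HEPES, 0.1mM EDTA pH 7.5, 0.01% Tween-20 was preincubated 15 min at room temperature with compound, then given ThioGlo1 (50uM), H3(1-25) peptide (75uM) and acetyl-CoA (70uM); CoA-thiol fluorescence (Ex340/Em540) was read at 0 and 20 min.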
GLS inhibitor = inhibitors of human glutaminase (GLS). O94925. GLS enzymatic activity, qHTS titration. Potency, µM (titrated, usually from 45.5 µM), usual class: inhibitors. hit rate 0.21% among 410,000. AID 624170
Target sequence (O94925 whole entry, looked up): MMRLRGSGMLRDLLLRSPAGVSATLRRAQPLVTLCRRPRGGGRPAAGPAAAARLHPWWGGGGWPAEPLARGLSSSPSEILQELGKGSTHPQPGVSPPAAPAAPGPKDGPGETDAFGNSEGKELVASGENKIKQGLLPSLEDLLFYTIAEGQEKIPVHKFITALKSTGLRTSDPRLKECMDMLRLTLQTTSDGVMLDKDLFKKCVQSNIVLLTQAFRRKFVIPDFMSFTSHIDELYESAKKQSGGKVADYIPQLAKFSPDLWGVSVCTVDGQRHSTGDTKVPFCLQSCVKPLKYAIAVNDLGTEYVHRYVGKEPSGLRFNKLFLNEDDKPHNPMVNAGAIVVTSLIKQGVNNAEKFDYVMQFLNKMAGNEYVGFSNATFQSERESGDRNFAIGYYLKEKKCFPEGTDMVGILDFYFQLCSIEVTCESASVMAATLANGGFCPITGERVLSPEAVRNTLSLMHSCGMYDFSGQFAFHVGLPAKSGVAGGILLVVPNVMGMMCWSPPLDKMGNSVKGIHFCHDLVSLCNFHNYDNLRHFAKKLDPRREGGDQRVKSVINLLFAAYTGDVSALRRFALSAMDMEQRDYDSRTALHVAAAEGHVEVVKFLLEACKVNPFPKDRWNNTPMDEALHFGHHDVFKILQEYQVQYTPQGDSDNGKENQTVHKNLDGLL
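Coupled fluorescence readout: glutamate oxidase/HRP/Amplex Red detect glutamate formed by hKGA from L-glutamine (1 mM solution added). Buffer 45 mM KH2PO4 pH 8.2, 0.02% Tween-20; reads at t0 and 30 min RT.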
PI4K2A inh = PI4K2A (human) kinase inhibition | activity change, negative = inhibition, % at 76.9 µM | AID 1346378 | hit rate 0.13% among 420,000 | purified PI4K2A, ADP-Glo luminescence, 1 h; hits give low values | Q9BTU6; in the data active = activity change below about -50%; inconclusive = mostly about -30% to -49%
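Compounds are screened against recombinant PI4K2A using PI as substrate and ATP, the latter dispensed at 300 microM. Reactions run one hour at ambient temperature before ADP-Glo detection; full inhibition defined by wells lacking enzyme.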
VDR inhibitor = blocks the human vitamin D receptor; Potency, µM, hits mostly inhibitors; AID 504847; P11473; hit rate 0.93% among 400,000; VDR-SRC2-3 peptide fluorescence polarization, 2 h
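VDR–SRC2-3 interaction, FP format. Cmpds 23 nl via pintool, brief spin, 2 h ambient incubation.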
PLK1 PBD block = PLK1 (human) polo-box domain binding inhibition; P53350; Plk1 PBD binding of FITC phosphopeptide, fluorescence polarization; Potency, µM, usual class: inhibitors; hit rate 2.8% among 360,000; AID 720504; note: series mostly up to about 57 µM; nearly all actives have a fitted effect of over 65% in size
A number is an active result; n = inactive; u = inconclusive; x = no result shown. Unless noted, calls come from the whole dose curve; as a rule, active = well fitted curve in the direction sought with a large enough effect; inconclusive = small, poorly fitted or top-dose-only effect, or another doubt; inactive = no such curve, though single readings can be large; an effect the other way counts as inactive or inconclusive.

SMILES | KAT2A inh | GLS inhibitor | PI4K2A inh | VDR inhibitor | PLK1 PBD block
CCCCNC[C@@]12CO[C@H](c3ccc(Cl)cc3)N1[C@@H](c1ccc(Cl)cc1)SC2 | x | x | n | x | x
CN(C)/C=N/c1nc2nccc(-c3ccc(F)cc3)n2n1 | u | n | n | n | n
CCOC(=O)c1nc(S(C)(=O)=O)ncc1Cl | n | n | n | 56.2µM | 21.2µM
CC(C)(C)Cc1nnc(NS(=O)(=O)c2ccccc2)s1 | n | n | n | n | 27µM
N#CC(C#N)=C1C=CC=CN1/C(=C\c1ccco1)C(=O)c1ccccc1 | n | n | n | 14µM | 12µM
COc1ccc(CCNc2nc(=S)[nH]c3cc(OC)c(OC)cc23)cc1OC | n | n | n | n | n
CC(=O)N=Cc1c(C)c(C#N)c(=O)n(C)c1O | n | n | n | n | n
Cc1ccc(S(=O)(=O)c2nc(Nc3ccccc3)sc2Cl)cc1 | n | n | n | n | 30µM
Cc1ccccc1CN1CCCCC(NC(=O)c2ccc(-c3ccccc3)cc2)C1=O (stereo unspecified) | x | x | n | x | x
CC[C@H](C)[C@H](NC(=O)[C@H](Cc1cnc[nH]1)NC(=O)[C@@H](NC(=O)[C@H](CCCNC(=N)N)NC(=O)[C@H](CCCCN)NC(=O)[C@H](CCCNC(=N)N)NC(=O)[C@H](CCCCN)NC(=O)[C@@H](N)CC(N)=O)[C@@H](C)CC)C(=O)NCC(=O)N1CCC[C@H]1C(=O)NCC(=O)N[C@@H](CCCNC(=N)N)C(=O)N[C@@H](C)C(=O)N[C@@H](Cc1ccccc1)C(=O)N[C@@H](Cc1ccc(O)cc1)C(=O)N[C@H](C(=O)N[C@H](C(=O)N[C@@H](CCCCN)C(=O)N[C@@H](CC(N)=O)C(=O)N[C@H](C(=O)N[C@H](C(=O)NCC(=O)N[C@H](C(=O)N[C@H](C(=O)N[C@@H](CS)C(=O)O)[C@@H](C)CC)[C@@H](C)O)[C@@H](C)CC)[C@@H](C)CC)[C@@H](C)O)[C@@H](C)O | n | x | x | n | x
COCCOC(=O)c1c(C)n(C)c2ccc(OC(=O)c3c(OC)cccc3OC)cc12 | n | n | n | u | 9.47µM
CCCc1cc(=O)n2[nH]c(NCc3ccccc3OC)nc2n1 | n | n | n | n | x
Cc1nn(C)c(C(=O)Sc2cccc(Cl)c2)c1[N+](=O)[O-] | n | n | n | 39.8µM | 4.23µM
CCCNC(=O)c1nc(C)n(-c2cc(Cl)ccc2Cl)n1 | n | n | n | n | 21.2µM
O=c1oc(-c2ccccc2)cc(Cl)c1Cl | n | n | n | n | 10.6µM
Cc1ccc(NC(=O)CN(C)C(=O)CSc2nncn2C)cc1 | n | n | n | n | n
O=C(Nc1ccc(F)cc1)c1ccc(COc2ccccc2)cc1 | n | n | n | n | 27µM
O=C(NCc1cccs1)C1CCC(CNS(=O)(=O)c2cccc3cccnc23)CC1 (stereo unspecified) | x | x | n | x | x
C#CCCCCCCCCCCCc1ccco1 | u | x | x | 35.5µM | x
COc1cc(/C=C(\C#N)C(=O)Nc2cc(C(F)(F)F)ccc2Cl)ccc1OCC(=O)Nc1cccc(C(F)(F)F)c1 | n | n | n | n | n
CCCCC(CC)C(=O)Nc1ccccc1C(=O)NC(C)C (stereo unspecified) | n | n | n | n | n
Cc1cccn2c(=O)c3cc(C(=O)NC4CCCCC4)c(=N)n(Cc4ccccc4)c3nc12 | 16µM | n | n | n | n
CC(=O)c1ccc(C2CC34CNS(=O)(=O)C3CC2O4)cc1 (stereo unspecified) | x | x | x | n | x
COC(=O)[C@]12C[C@H](CC(=O)NCc3ccccc3)C(=O)N(Cc3cccc4ccccc34)C1=C[C@H](COCc1ccccc1)O[C@@H]2C | x | x | n | x | x
CS(=O)(=O)N1CCN(c2ccc([N+](=O)[O-])cc2F)CC1 | n | n | n | n | n
SMILES | KAT2A inh | GLS inhibitor | PI4K2A inh | VDR inhibitor | PLK1 PBD block
Clc1ncc(C#Cc2ccccc2)c2ncncc12 | x | x | x | 28µM | x
O=C(CCc1nnc(CCc2c[nH]c3ccccc23)o1)NC1CCC1 | n | n | n | u | 23.8µM
Fc1ccc(CC2CCN(c3ncnc4sccc34)CC2)cc1 | x | x | n | x | x
COCC(=O)N1CCC2(CCCN(c3ccc(-c4ccccc4)cc3)C2)CC1 | n | x | x | 50µM | x
COc1cc2[nH]c(=S)nc(Nc3ccc(NC(C)=O)cc3)c2cc1OC | n | n | n | u | 29.9µM
S=C1NCCNC(=S)NCCOCCOCCN1 | n | n | n | n | 27µM
C[C@H]1[C@@H](NCC2CCCCC2)CC[C@@]23CCCN2C(=O)CCC[C@@H]13 | x | x | n | x | x
CCOc1ccc(-c2nc3c(C#N)c[nH]n3c2NC2CCCCC2)cc1 | n | 12.6µM | n | n | x
O=C(c1ccc(-c2ccc([N+](=O)[O-])cc2)o1)N1CCCCCCC1 | n | n | n | 35µM | 24µM
CCn1c(CSc2nc(C)cs2)nc2cc(S(=O)(=O)N(C)C)ccc21 | n | n | n | n | 27µM
Cc1cc(C)cc(NC(=O)[C@H](NC(=O)[C@@H]2Cc3ccccc3CN2)c2ccccc2)c1 | n | n | n | n | n
C=CCN1[C@H](Cc2ccccc2)COc2cc(N3CCSCC3)ccc2S1(=O)=O | x | x | n | x | x
O=C(NCC(c1ccc(Cl)cc1)N1CCCCC1)c1ccccc1 (stereo unspecified) | n | n | n | n | x
O=C(OCC#CCSc1nnc(-c2cccc3ccccc23)o1)c1ccsc1 | x | x | n | x | x
CCOCCCNC(=O)Cn1cnc2c(cnn2-c2ccc(OC)cc2)c1=O | n | n | n | n | 27µM
S=C1SCN(Cc2ccccc2)CN1Cc1ccccc1 | u | n | n | n | n
CCC(C(=O)N1CCN(c2ccccc2)CC1)n1nc(C)c2sc3ccccc3c2c1=O (stereo unspecified) | n | n | n | n | x
CCOc1ccc(NC(=O)CN2C(=O)C3CCCN3C2=O)cc1 (stereo unspecified) | n | n | n | n | 24µM
CC(=O)N1CC(C)Oc2ccc(S(=O)(=O)NC(CC(=O)O)c3ccccc3C)cc21 (stereo unspecified) | n | n | n | n | n
O=C(COc1ccc(Cl)cc1)Nc1cnn(Cc2c(Cl)cccc2Cl)c1 | n | n | n | 89.1µM | n
O=C1NC(=O)C(=Cc2ccccc2[N+](=O)[O-])S1 | x | n | n | u | 13.4µM
O=C(O)c1cc([N+](=O)[O-])cc2ccccc12 | x | n | n | n | 19µM
O=C(CSc1nnc(SCc2cccc3ccccc23)s1)Nc1ccc(C(=O)O)cc1 | n | u | n | n | 24µM
COc1cc(O)c(C(CC(=O)N2CC(C)OC(C)C2)c2ccc3c(c2)OCO3)c(OC)c1 (stereo unspecified) | x | x | n | x | x
O=c1c2ccccc2n2c(-c3ccccc3F)nnc2n1CCc1ccccc1 | n | n | n | n | x
SMILES | KAT2A inh | GLS inhibitor | PI4K2A inh | VDR inhibitor | PLK1 PBD block
O=C(N=Nc1c(O)[nH]c2ccccc12)c1cccc(S(=O)(=O)Nc2ccccc2Cl)c1 | n | n | n | n | 30µM
O=C(Nc1ccccc1Br)c1c(F)cccc1Cl | n | n | n | n | n
O=C1CC(c2ccc(O[C@@H]3OC(CO)[C@@H](O)C(O)C3O)cc2)Oc2cc(O)ccc21 (stereo partly specified) | x | x | x | n | x
CCN(C(=O)c1cccc2c1-c1ccccc1C2=O)c1ccccc1 | x | x | n | x | x
O=C(O)c1cccnc1SCc1cn2cc(Br)ccc2n1 | n | n | n | u | 11.9µM
COC(=O)[C@]12C[C@H](CC(=O)NCc3cccc(C(F)(F)F)c3)C(=O)N(Cc3ccco3)C1=C[C@H](C1CCCC1)O[C@@H]2C | x | x | n | x | x
Cc1ccc(SCc2[nH]nc3c2C(c2ccc(C)o2)C(C#N)=C(N)O3)cc1 (stereo unspecified) | n | n | n | n | u
Cc1ccc(C(=O)Nc2ccc(N3CCOCC3)nc2N2CCOCC2)cc1 | n | 1.12µM | n | n | n
N#Cc1nc(COc2ccccc2)oc1N1CCN(Cc2ccccc2)CC1 | n | n | n | n | 29.9µM
CCOc1ccc(NC(=O)COc2ccccc2)c([N+](=O)[O-])c1 | n | u | n | u | 24µM

Screening data as filed in PubChem.
